# Measured values from PubChem BioAssay (Tox21).
# Records with an inconclusive call do not appear. Entries that show only a call come without a potency. Calls of active or inactive are those of the source. Calls follow the shape of the dose curve; as a rule, active = well fitted cell-killing curve with a large enough effect in the repeat runs; inconclusive = weak or mixed curves, or effect the other way; inactive = flat fitted curve, though single readings scatter.
# Experiment: qHTS RealTime-Glo MT Cell Viability Assay in HEK293 cells - 8 hour (AID 1224887); also: nearly all actives have a fitted effect of over 50% in size
# Settings: RealTime-Glo luminescence; series mostly up to 76.8 µM
# Excerpt: U.S. Tox21 Program National Center for Advancing Translational Sciences [NCATS] NIH Chemical Genomics Center [NCGC] U.S. Environmental Protection Agency [EPA] National Institutes of Environmental Health Sciences [NIEHS] National Toxicology Program [NTP] U.S. Food and Drug Administration [FDA] Tox21 Assay Overview: Measure of cell viability is critical in the cell-base assay. Analysis of cell viability is necessary for the characterization of cell responses to cytotoxic drugs and environmental stress. A RealTime-Glo MT Cell Viability Assay to monitor cell viability in real time of continues cell culture during 40 hours of compound treatment was used to screen Tox21 10K library compounds in Hek293 cells. The RealTime-Glo MT Cell Viability Assay is a nonlytic, homogeneous, bioluminescent method to measure cell viability in real time using a simple, plate-based method. The assay involves adding NanoLuc luciferase and a cell-permeant prosubstrate to cells in culture. Viable cells reduce the proprietary prosubstrate to generate a substrate for NanoLuc luciferase. This substrate diffuses from cells into the surrounding culture medium, where it is rapidly used by the NanoLuc Enzyme to produce a luminescent signal. The signal correlates with the number of viable cells, making the assay well suited for cytotoxicity studies.
# Tox21 Assay Protocol Summary: The mixture of Hek293 cell suspension and reagents were dispensed at 600cells/6 ul/well in 1536-well tissue culture treated black solid bottom plates using a Multidrop dispenser. After the assay plates were incubated at a 37 C/5% CO2 incubator for 5 hours, 23 nL of compounds dissolved in DMSO, positive and negative controls was transferred to the assay plate by a pintool work station. The plates were incubated at 37 C for 40 hours. The luminescence intensity were measured at 0h, 8h, 16h, 24h, 32h and 40h time points using ViewLux plate reader during compound treatment.
# Potency is read from the fitted curve at half-maximal effect.
row,SMILES,Potency
1,CC(C)(C)c1cc(C=O)cc(C(C)(C)C)c1O,inactive
2,O=C(Cl)c1cc(Cl)cc(Cl)c1,inactive
3,CC(CC(C#N)(c1ccccc1)C(C)C)N(C)C (stereo not given),inactive
4,Sc1nc(S)nc(S)n1,inactive
5,CCOC(C)OCC,inactive
6,c1ccc(CN(Cc2ccccc2)Cc2ccccc2)cc1,inactive
7,CCCN(C1CCN(C(=O)C2CCNCC2)CC1)[C@@H]1CCc2ccc(OC)cc2C1,inactive
8,CC(C)Cc1nccs1,inactive
9,O=C(O)c1cccnc1Nc1cccc(C(F)(F)F)c1,inactive
10,COc1ccc(/C(C)=C/C(=O)O)c(OC)c1,inactive
11,C/C=C1\[C@H]2C=C(C)C[C@]1(N)c1ccc(=O)[nH]c1C2,inactive
12,O=C(O)CCc1nc2ccccc2[nH]1,inactive
13,CC(=O)CC/C=C(\C)CC/C=C(\C)CC/C=C(\C)CCC=C(C)C,inactive
14,CC(=O)Nc1ccn(C2COC(COC(=O)c3ccccc3)O2)c(=O)n1 (stereo not given),inactive
15,COC(=O)/C=C/C(C)=C\C=C\C(C)=C\C=C\C=C(C)\C=C\C=C(C)\C=C\C(=O)O,inactive
16,Cc1cc(C)n(CO)n1,inactive
17,COc1ccc(CN(CCN(C)C)c2ncccn2)cc1,inactive
18,CCC(=O)O[C@]1(C(=O)COC)[C@@H](C)C[C@H]2[C@@H]3CCC4=CC(=O)C=C[C@]4(C)C3(F)[C@@H](O)C[C@@]21C (stereo not given in full),inactive
19,O=C(O)c1cc(C(=O)O)c(C(=O)O)cc1C(=O)O,inactive
20,Cc1cccc(C)c1NC(=O)CN1CCCC1,inactive

row,SMILES,Potency
1,CCOc1ccccc1O,inactive
2,C1CCN(CN2CCCCC2)CC1,inactive
3,Cc1ccc2ccccc2c1[N+](=O)[O-],inactive
4,C[C@]12CCC(=O)C=C1[C@@H]1C[C@@H]1[C@H]1[C@@H]3[C@@H]4C[C@@H]4[C@@]4(CCC(=O)O4)[C@@]3(C)CC[C@@H]12,inactive
5,CC(=O)c1ccc(Cl)c(Cl)c1Cl,inactive
6,NC(=O)c1ccccc1,inactive
7,COc1ccc(/C=C/S(=O)(=O)NC(=O)c2ccc(C)cc2Cl)cc1,inactive
8,[O-][n+]1ccc(Cl)cc1,inactive
9,C(/C=C/C=C/Nc1ccccc1)=Nc1ccccc1,inactive
10,FC(F)(Cl)C(F)(Cl)Cl,inactive
11,CC(=O)Nc1cccc(N)c1,inactive
12,CCCC1CCOC(C)S1 (stereo not given),inactive
13,CCC1=C(C)CN(C(=O)NCCc2ccc(S(=O)(=O)NC(=O)NC3CCC(C)CC3)cc2)C1=O (stereo not given),inactive
14,Cc1c(Cl)cccc1Nc1ccccc1C(=O)O,inactive
15,COc1ccc(C(=O)Nc2ccccc2)cc1[N+](=O)[O-],24.7 µM (active)
16,CC(C)C[C@H](NC(=O)[C@H](Cc1ccccc1)NC(=O)c1cnccn1)B(O)O,inactive
17,Cc1ccc(NC=O)c(C)c1,inactive
18,CC(=O)Oc1cccc2c1C(=O)c1c(OC(C)=O)cc(C(=O)O)cc1C2=O,inactive
19,CCCc1ccc(OC)cc1,inactive
20,CCc1ccc2c(c1)C(=O)c1ccccc1C2=O,inactive
